Source: PubChem BioAssay (Tox21)
Where “and” joins values, the source holds several entries; their conditions need not be identical. Equal entries are not always repeated. Inconclusive results are not listed. Where a call stands in place of a potency, no number is given. Calls of active or inactive are those of the source. The call rests on the fitted dose curve; in most records, active means well fitted activation curve with a large enough effect in the repeat runs; inconclusive means weak or mixed curves; inactive means flat fitted curve, though single readings scatter.

Test: A CellTox Green Cytotoxicity Assay to monitor cytotoxicity in HepG2 cells - 40 hour (AID 1224879); further: nearly all actives have a fitted effect of over 40% in size
Conditions: CellTox Green fluorescence; series mostly up to 76.8 µM
From the text: National Center for Advancing Translational Sciences [NCATS]
NIH Chemical Genomics Center [NCGC]
U.S. Environmental Protection Agency [EPA]
National Institutes of Environmental Health Sciences [NIEHS]
National Toxicology Program [NTP]
Cell-based models are critical for drug discovery. Determining the natural cytotoxic effects resulting from test compounds is an essential research activity. A CellTox Green Cytotoxicity Assay to monitor cytotoxicity in real time of continues cell culture during 40 hours of the compound treatment was used to screen Tox21 10K library compounds in HepG2 cells. CellTox Green Cytotoxicity Assay is a nonlytic, homogeneous, biofluorescent method to measure cytotoxicity in cell culture after experimental manipulation. The assay system uses a proprietary asymmetric cyanine dye that is excluded from viable cells but preferentially stains the dead cell's DNA. […] Viable cells produce no appreciable increases in fluorescence. Therefore, the fluorescence signal produced by the binding interaction with dead cell DNA is proportional to cytotoxicity.
The mixture of HepG2 cell suspension and reagents were dispensed at 600cells/6 ul/well in 1536-well tissue culture treated black solid bottom plates using a Multidrop dispenser. After the assay plates were incubated at a 37 C/5% CO2 incubator for 5 hours, 23 nL of compounds dissolved in DMSO, positive and negative controls was transferred to the assay plate by a pintool work station. The plates were incubated at 37 C for 40 hours. The fluorescence intensity were measured at 0h, 8h, 16h, 24h, 32h and 40h time points using ViewLux plate reader during compound treatment.
Potency means the concentration at half of the fitted maximal effect.

For `CC(C(O)c1ccccc1)N(C)CCOC(c1ccccc1)c1ccccc1` (stereo not given), which Potency is on record?
Its Potency is 26.8 µM (active).

For `COC(=O)[C@]1(C)CCC[C@@]2(C)[C@H]1CC=C1C=C(C(C)C)CC[C@@H]12`, which Potency is on record?
The Potency was 24.5 µM (active).

With `C1CC(COCC2CO2)CCC1COCC1CO1` (stereo not given) as the compound, how does the Potency read?
Its Potency is “inactive”.

With `O=C(Nc1ccc(Cl)cc1)Nc1ccc(Cl)c(C(F)(F)F)c1` as the compound, how does the Potency read?
Its Potency is 19 µM (active).

With `C[Si](C)O[Si](C)C` as the compound, how does the Potency read?
Its Potency is “inactive”.

Which Potency does the source give for `O=C1c2c(O)ccc(O)c2C(=O)c2c(NCCNCCO)ccc(NCCNCCO)c21` here?
Its Potency is “inactive”.

With `Cc1occc1SSc1ccoc1C` as the compound, how does the Potency read?
Its Potency is 54.9 µM (active).

For `CCCCCCCCC(C)=O`, which Potency is on record?
Its Potency is “inactive”.

Which Potency does the source give for `CCCCC(CC)COC(=O)c1ccc(O)cc1` (stereo not given) here?
The Potency was 34.7 µM (active).

With `Cc1cccc(Br)c1` as the compound, how does the Potency read?
Its Potency is “inactive”.

For `CC1CNCC(C)O1` (stereo not given), which Potency is on record?
The Potency was “inactive”.

With `CCO[Si](C)(C)OCC` as the compound, how does the Potency read?
Its Potency is “inactive”.

Which Potency does the source give for `NC1(c2ccc(-c3nc4ccn5c(=O)[nH]nc5c4cc3-c3ccccc3)cc2)CCC1` here?
The Potency was 26.8 µM (active).

For `Cc1ccc(-n2[nH]c(C)c(N=Nc3cccc(-c4cccc(C(=O)O)c4)c3O)c2=O)cc1C`, which Potency is on record?
Its Potency is “inactive”.

Which Potency does the source give for `CCN(CC)c1cccc(C)c1` here?
Its Potency is “inactive”.

Which Potency does the source give for `O[C@@H](c1cc(C(F)(F)F)nc2c(C(F)(F)F)cccc12)[C@H]1CCCCN1` here?
Its Potency is 15.1 µM (active).

With `CCN(CC)CCNc1ccc(CO)c2sc3ccccc3c(=O)c12` as the compound, how does the Potency read?
Its Potency is 13.4 µM (active).

For `C[n+]1c2cc(N)ccc2cc2ccc(N)cc21` (tested in a mixture with another compound), which Potency is on record?
Its Potency is 21.3 µM (active).

For `CCN(CC)CCOC(=O)C1(C2CCCCC2)CCCCC1`, which Potency is on record?
The Potency was 23.9 µM (active).

For `CCCSS/C(CCO)=C(\C)N(C=O)Cc1cnc(C)nc1N`, which Potency is on record?
The Potency was 26.8 µM (active).

For `C=C1C(C)(C)[C@@]2(Cl)C(Cl)[C@]1(Cl)C(Cl)(Cl)C2(Cl)Cl` (stereo not given in full), which Potency is on record?
Its Potency is 53.9 µM (active).

Which Potency does the source give for `CN1CN(C)CN(C)C1` here?
The Potency was “inactive”.

With `CCOC(=O)N1CCC(=C2c3ccc(Cl)cc3CCc3cccnc32)CC1` as the compound, how does the Potency read?
Its Potency is 54.9 µM (active).

With `CN(C)c1ccc(N=NS(=O)(=O)O)cc1` as the compound, how does the Potency read?
The Potency was “inactive”.

Which Potency does the source give for `CC(C)=CCCC(C)CCOC(=O)C(C)C` (stereo not given) here?
Its Potency is “inactive”.

Which Potency does the source give for `Cc1cnccn1` here?
Its Potency is “inactive”.

With `CCCCCCCC/C=C/CCCOC(C)=O` as the compound, how does the Potency read?
Its Potency is “inactive”.

For `CCCCCCCCCCOCC(O)CN` (stereo not given), which Potency is on record?
The Potency was 15.1 µM (active).

For `COCC(=O)O[C@]1(CCN(C)CCCc2nc3ccccc3[nH]2)CCc2cc(F)ccc2[C@@H]1C(C)C`, which Potency is on record?
The Potency was 10.7 µM (active).

With `Cc1nc(Nc2ncc(C(=O)Nc3c(C)cccc3Cl)s2)cc(N2CCN(CCO)CC2)n1` as the compound, how does the Potency read?
The Potency was 26.8 µM (active).

With `Oc1ccc(-c2ccc(O)cc2)cc1` as the compound, how does the Potency read?
Its Potency is “inactive”.

With `CCCCCCCCCCCCOC(=O)c1cc(O)c(O)c(O)c1` as the compound, how does the Potency read?
Its Potency is 48.8 µM (active) and 54.9 µM (active).

With `CC(COC(=O)c1ccccc1)OC(=O)c1ccccc1` (stereo not given) as the compound, how does the Potency read?
The Potency was “inactive”.

For `Cn1cnc2ncnc(N)c21`, which Potency is on record?
The Potency was “inactive”.

With `CCN(CC)CCOc1ccc(C(O)(Cc2ccc(Cl)cc2)c2ccc(C)cc2)cc1` (stereo not given) as the compound, how does the Potency read?
The Potency was 15.1 µM (active).

For `CCOCN(C(=O)CS(=O)(=O)O)c1c(C)cccc1CC`, which Potency is on record?
The Potency was “inactive”.

With `CCCC(=O)OCC(COC(=O)CCC)OC(=O)CCC` as the compound, how does the Potency read?
The Potency was “inactive”.

Which Potency does the source give for `O=C(O)CCn1c2c(c3ccccc31)C[C@H](NS(=O)(=O)c1ccc(F)cc1)CC2` here?
Its Potency is “inactive”.

For `CO[Si](CCCNCCNCCN)(OC)OC`, which Potency is on record?
The Potency was “inactive”.

Which Potency does the source give for `Clc1cccnc1` here?
Its Potency is “inactive”.
